Bioassay records: PubChem, National Center for Advancing Translational Sciences (NCATS)
LmPK inh – qHTS Assay for Inhibitors of Leishmania Mexicana Pyruvate Kinase (LmPK); purified LmPK, Kinase-Glo ATP luminescence, 1 h; Potency, µM (series often up to 57.5 µM), without a hit: at the top dose activity change, negative = inhibition, usual class: inhibitors; 290,000 tested, 0.37% active; note: potency is the fitted concentration of half-maximal effect; % is set by controls: 0 for no effect and ±100 for the full control effect
Target sequence (Q27686 whole entry, looked up): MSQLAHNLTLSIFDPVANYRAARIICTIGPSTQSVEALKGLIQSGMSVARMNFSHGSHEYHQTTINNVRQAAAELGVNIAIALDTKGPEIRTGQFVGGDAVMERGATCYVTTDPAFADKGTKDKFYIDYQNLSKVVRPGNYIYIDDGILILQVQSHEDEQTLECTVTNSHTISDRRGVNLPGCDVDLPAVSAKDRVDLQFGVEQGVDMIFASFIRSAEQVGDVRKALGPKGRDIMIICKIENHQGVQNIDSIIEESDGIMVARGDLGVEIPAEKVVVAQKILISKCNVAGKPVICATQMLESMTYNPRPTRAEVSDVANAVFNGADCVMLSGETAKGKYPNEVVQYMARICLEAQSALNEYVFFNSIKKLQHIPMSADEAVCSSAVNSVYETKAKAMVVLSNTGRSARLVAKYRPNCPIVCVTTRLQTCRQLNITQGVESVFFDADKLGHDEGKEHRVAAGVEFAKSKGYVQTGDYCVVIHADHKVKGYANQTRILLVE
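In 50 mM imidazole pH 7.2 with 7 mM MgCl2, LmPK (0.1 nM) turned over PEP (0.5 mM) and ADP (0.1 mM) for 1 h at room temperature. Luciferase read-out of ATP.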
FBPA Giardia inh – qHTS Assay for Inhibitors of Fructose-1,6-bisphosphate Aldolase from Giardia Lamblia | A8B2U2 | purified Giardia FBPA | Potency, µM (top dose mostly 59.6 µM), for the others: at the top dose activity, negative = inhibition, hits mostly inhibitors | 290,000 tested, 0.71% active | AID 2451, 2010; note: potency is the fitted concentration of half-maximal effect; % is set by controls: 0 for no effect and ±100 for the full control effect; nearly all actives have a fitted effect of over 55% in size
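Giardia FBPA (40 nM reagent) was preincubated 10 min at RT with compound (up to 57.5 uM final), then substrate plus GAPDH/TPI/NAD/arsenate coupling system with diaphorase/resazurin was added; resorufin fluorescence (525/598 nm) was read after 20 min.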
Sm TGR inh – qHTS Assay for the Inhibitors of Schistosoma Mansoni Peroxiredoxins. Schistosoma mansoni thioredoxin glutathione reductase (TGR), Q962Y6. purified TGR, DTNB reduction, TNB absorbance 405 nm. Potency, µM (highest dose often 114 µM), inactives show at the top dose activity change, negative = inhibition, actives largely listed as inhibitors. 360,000 tested, 3% active. AID 485364, 2010; note: potency is the fitted concentration of half-maximal effect; % is set by controls: 0 for no effect and ±100 for the full control effect; nearly all actives have a fitted effect of over 60% in size
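TGR 20 nM + NADPH 100 uM (dispensed conc.), cpd preinc 15 min RT; start with NADPH (500 uM addition) then DTNB (15 mM addition). Kinetic TNB absorbance, 405 nm filter. Four-parameter Hill fit across titration.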
Tb PYK inh – qHTS of Trypanosoma Brucei Inhibitors. TbPYK enzyme, Kinase-Glo Plus ATP luminescence, 45 min. 410,000 tested, 0.12% active. AID 624173, 2012. Potency, µM (highest dose often 76.8 µM), without a hit: at the top dose activity, negative = inhibition, hits mostly inhibitors; note: potency is the fitted concentration of half-maximal effect; % is set by controls: 0 for no effect and ±100 for the full control effect; nearly all actives have a fitted effect of over 50% in size
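Luminescent Kinase-Glo Plus end-point after 45 min room-temperature reaction of T. brucei pyruvate kinase started with 130 uM ADP (final). Buffer TEA 50 mM pH 7.2 with KCl, MgCl2, BSA, Tween-20; titration-based qHTS with fitted concentration-effect curves.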
Shiga toxin inh – A qHTS for Small Molecule Inhibitors of Shiga Toxin; inhibition, % at 38.7 µM; Vero cells, Shiga toxin protein synthesis inhibition reporter; 290,000 tested, 9.2% active; AID 2315, 2010; in the data active = inhibition mostly above about 28%, no sharp cut-off; inactive = mostly below about 43%; note: 0% is about no effect
Cycloheximide cs – Cycloheximide Counterscreen for Small Molecule Inhibitors of Shiga Toxin; 300,000 tested, 12% active; max response, %; cell reporter, cycloheximide protein synthesis inhibition counterscreen; in the data active = max response mostly above about 13%, no sharp cut-off; inactive = mostly below about 14%; note: read at 38.3 µM for the half of the compounds with a filed dose; 0% is about no effect
An asterisk follows results filed as active; ? = inconclusive; · = not tested or not shown; + = active, no number; [ ] = remark or other dose. Many of the other results were omitted from the sample, so hits are more common in it than they were. Unless noted, calls come from the whole dose curve; as a rule, active = well fitted curve in the direction sought with a large enough effect; inconclusive = small, poorly fitted or top-dose-only effect, or another doubt; inactive = no such curve, though single readings can be large; an effect the other way counts as inactive or inconclusive.

SMILES	LmPK inh	FBPA Giardia inh	Sm TGR inh	Tb PYK inh	Shiga toxin inh	Cycloheximide cs
Cc1nn2c(=O)cc(COC(=O)c3ccc(NC(=O)CCc4ccccc4)cc3)nc2s1	·	·	-2.2%	-5.7%	·	·
Cc1oc(-c2ccc(Cl)cc2)nc1CS(=O)CC(=O)NC1CCCCCC1 (stereo not given)	-0.7%	·	10µM*	3.0%	22.5	-2.0
COC(=O)CC1c2cc(OC)c(OC)cc2CCN1C(=O)Nc1ccc(C)cc1Cl (stereo not given)	·	·	-1.3%	3.2%	·	·
Cc1ccc(/C(N)=N/OC(=O)Oc2ccccc2)cc1	-22.8%	-6.5%	8.7%	-7.7%	22.4	-3.2
Nc1c(C(=O)NCc2ccco2)c2nc3ccccc3nc2n1CCc1ccc(F)cc1	3.8%	?	?	-13.2%	-4.4	2.5
COc1ccc(-n2c(N)c(C(=O)NCc3ccco3)c3nc4ccccc4nc32)cc1OC	4.6%	?	39.8µM*	3.9%	10.7	-1.3
O=C(Cc1ccccc1)Nc1c(C(=O)Nc2ccccc2F)oc2ccccc12	·	·	0.0%	-1.5%	·	·
Cc1ccc(C)c(NC(=O)CSc2cn(CC(=O)N3CCCC3)c3ccccc23)c1	·	·	8.4%	-9.1%	·	·
Cc1ccc(/C(N)=N/OC(=O)c2ccc(C)cc2Cl)cc1	-7.5%	-9.4%	-4.9%	-10.1%	25.7*	80.5*
CCOC(=O)N1CCN(Cc2ccc(O)c3ncccc23)CC1	3.5%	-9.1%	0.282µM*	6.4%	2.8	-2.2
O=C(CNC(=S)NC(=O)C1CCCCC1)c1ccccc1	-6.8%	3.4%	-1.4%	-2.7%	114.4*	75.0*
CCCOc1ccc(C(=O)Nc2cccnc2)cc1	-7.2%	5.6%	0.0%	2.4%	·	28.7*
COc1ccc(-c2cc3c(=O)n(CC(=O)NCCCc4ccccc4)ncn3n2)cc1	-5.2%	2.5%	3.4%	4.8%	26.3*	16.2*
O=C(/C=C/c1ccc2c(c1)OCO2)Nc1nc(-c2ccc(F)cc2F)cs1	-0.7%	-9.4%	0.5%	·	-17.8	-4.7
Oc1ccc(Br)cc1-c1ccn[nH]1	2.0%	-25.1%	-5.3%	-11.1%	42.4*	10.1
CN1CCc2nc3sc(C(=O)Nc4cccc(C#N)c4)c(N)c3cc2C1	·	·	4.6%	-10.3%	·	·
C/C(=N/NC(=O)c1ccc(Cl)cc1Cl)c1cccnc1	-3.1%	4.5%	8.8%	7.2%	24.8	29.4*
N/C(Cc1ccc(Cl)c(Cl)c1)=N\OC(=O)c1cccs1	1.1%	0.9%	-19.9%	-1.7%	-4.8	2.4
Cc1c2c(nc3ccccc13)CCC(C(C)(C)C)C2 (stereo not given)	-0.6%	-1.7%	13.2%	1.5%	61.5*	25.6*
COc1ccc(C2C(C#N)=C(N)Oc3c2sc2nc(C)cc(C)c32)cc1 (stereo not given)	1.6%	-19.4%	-7.7%	1.4%	-0.6	1.4
Oc1ccc(Nc2nc(Cl)nc(NCc3ccco3)n2)cc1	-2.4%	4.1%	-7.8%	0.0%	38.0	34.4*
Cc1ccc(CS(=O)(=O)Cc2ccc(C(=O)NCc3ccccn3)o2)cc1	2.0%	4.1%	39.8µM*	9.0%	-2.6	-1.3
COC(=O)C1=C(C(=O)OC)[C@@H]2Nc3ccccc3[C@@]23C[C@@H](C(=O)OC)N(S(=O)(=O)c2ccc(Br)cc2)C3=N1	-0.7%[11.5 µM]	-0.2%[12.9 µM]	·	·	·	·
O=C(NC(=S)NCc1ccccc1)C1CC1	9.2%	1.4%	-15.2%	-3.0%	0.6	-1.9
O=c1cnc2cnc(N3CCNCC3)nc2n1C1CC1	·	-0.8%	·	·	·	·
SMILES	LmPK inh	FBPA Giardia inh	Sm TGR inh	Tb PYK inh	Shiga toxin inh	Cycloheximide cs
Cc1ccc(C)c(C(=O)CSc2nc3cc(C(=O)NC4CCCC4)ccc3c(=O)n2CC2CCCO2)c1 (stereo not given)	·	·	0.8%	-1.8%	·	·
CN1\C(=C/C=C/C=C/C=[N+](C)C)C(C)(C)c2ccccc21	10µM*	-16.5%	0.9%	?	-7.5	8.2
O=C(N/N=C/c1ccco1)c1cccc(N2CCCC2=O)c1	-25.5%	-4.9%	-19.7%	-2.2%	+	29.1*
CSCC[C@H](NC(=O)[C@H](CC(C)C)NC(=O)[C@H](CO)NC(=O)[C@H](CCC(=O)O)NC(=O)[C@H](CC(C)C)NC(=O)[C@H](Cc1ccc(O)cc1)NC(=O)[C@H](CCCCN)NC(=O)[C@H](CCCCN)NC(=O)[C@H](C)NC(=O)[C@H](CO)NC(=O)[C@H](CC(C)C)NC(=O)[C@H](CCC(N)=O)NC(=O)CNC(=O)[C@H](CC(C)C)NC(=O)[C@H](CC(C)C)NC(=O)[C@H](CCCCN)NC(=O)[C@H](CO)NC(=O)[C@H](Cc1ccccc1)NC(=O)[C@H](CC(=O)O)NC(=O)[C@H](CO)NC(=O)[C@@H](NC(=O)[C@H](Cc1ccccc1)NC(=O)[C@@H](NC(=O)CNC(=O)[C@H](CC(=O)O)NC(=O)[C@H](C)NC(=O)[C@@H](N)Cc1cnc[nH]1)C(C)C)[C@@H](C)O)C(N)=O	·	4.3%	·	·	-5.2	-7.8
COc1ccc(S(=O)(=O)Cc2ccc(C(=O)NCc3ccccn3)o2)cc1	1.8%	-1.2%	35.5µM*	-21.0%	9.8	-4.1
O=C(NCc1ccc(F)cc1)c1ccc(CS(=O)(=O)c2ccc(Cl)cc2)o1	·	·	-9.8%	3.2%[15.4 µM]	·	·
